# Shown are actives, neighbours in structure and some others; about 2.2% of the full set was active somewhere.
# VLA-4 inh: inhibition in a human VLA-4 binding assay. VLA-4 expressing cells, ligand binding flow cytometry. inhibition, % (about 7 µM as worked out from the volumes in the protocol). 0.2% of 330,000 active. AID 2557. P13612; in the data active means inhibition above about 50%
# MEKK2 mut-MEK5: signal of MEK5 binding to mutant human MEKK2 PB1 domain | 0.35% of 290,000 active | percent response, % at 10 µM | bead flow cytometry, Alexa488-MEK5 binding to MEKK2 mutant | AID 1530; in the data active means percent response above about 24%, passing the limit was not always enough
# MEKK2 WT-MEK5: raises or lowers MEK5 binding to wildtype human MEKK2 PB1 domain; Q9Y2U5; bead flow cytometry, Alexa488-MEK5 binding to MEKK2 WT; actives lie on both sides; binding response (% of control), % at 10 µM; 1.1% of 290,000 active; in the data active means binding response below about 67% or above about 130%
# MEKK3 PB1 HTS: MEKK3-MEK5 PB1 interaction, increase or decrease. binding response (% of control), % at 10 µM. 1.4% of 290,000 active. Q99759. AID 1529. bead-based flow cytometry, Alexa488-MEK5 binding to MEKK3; actives lie on both sides; 0 = blocked by unlabeled MEK5, 100 = vehicle;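 active means binding response more than 3 SD above or below the average of its plate-row segment, actives on both sides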;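 further: Alexa488 bead fluorescence after subtracting the streptavidin-only scavenger bead signal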
# VLA-4 mod pick: human VLA-4 allosteric modulation in cherry picked compounds; AID 2813; U937 cells, HUTS-21 LIBS mAb binding, flow cytometry; LDV ligand present at threefold Kd; inhibition, % at 6.7 µM; 2% of 1,300 active; shares compounds with VLA-4 inh; in the data active means inhibition above about 40%;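 further: 0% = ligand without compound and 100% = no ligand background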
# * = called active by the depositor; x = no result given; ! = a repeat was not active.
SMILES,VLA-4 inh,MEKK2 mut-MEK5,MEKK2 WT-MEK5,MEKK3 PB1 HTS,VLA-4 mod pick
COc1ccc2c(C)cc(SCC(=O)Nc3c(C)n(C)n(-c4ccccc4)c3=O)nc2c1,94*,4,100,100,13
OC1C(O)C(O)C(O)C(O)C1O (centres undefined),51*!,x,x,x,3
O=C1c2ccccc2C(=O)c2cc(S(=O)(=O)Nc3ccccc3)ccc21,-18,-4,93,86,x
COc1ccc(C2=Nn3c(nnc3-c3ccc(OC)cc3)SC2)cc1,54*,-2,92,98,33
CCC1=NN(C(=O)Cc2ccc([N+](=O)[O-])cc2)C(O)(C(C)(C)C)C1 (centres undefined),58*,x,x,x,-6
COc1ccc(-c2csc(NC(=S)NC(=O)c3ccco3)n2)cc1,-10,-15,87,93,x
O=C(Cc1cccc2ccccc12)N/N=C/c1ccncc1,29,-7,97,100,x
Nc1nnc(CSCc2ccc(Cl)cc2)s1,34,0,99,97,x
CC(CN1C(C)CCCC1C)OC(=O)c1ccccc1F (centres undefined),1,6,106,102,x
COc1ccc(-n2c(Cc3cc(=O)[nH]c(=O)[nH]3)nnc2SCC(=O)N2CCC(C)CC2)cc1,10,4,100,104,0
COC(=O)c1c(C)[nH]c(C(=O)C(C)OC(=O)c2ccco2)c1C (centres undefined),-25,x,x,x,9
CN(C)CCCN(Cc1ccccc1)C(=S)Nc1cccc(C(F)(F)F)c1,11,10,113,95,x
Cn1c(NCC(O)c2ccccc2)nc2c1c(=O)n(Cc1ccc(Cl)c(Cl)c1)c(=O)n2C (centres undefined),23,-7,96,97,x
CC(C)(C)C(=O)CNCC(=O)C(C)(C)C,3,-12,79,91,x
CCOC(=O)c1cc(C)n(CCc2ccccc2)c1C,11,6,105,104,x
O=Nc1c(O)[nH]c2c(F)cccc12,-2,-3,96,96,x
CCCCNC(=O)c1ccccc1SCc1c(C)noc1C,5,7,108,105,x
C#CCOCCOCCOCCNc1nc(N2CCOCC2)nc(N2CCN(C(=O)[C@H](Cc3cc4ccccc4[nH]3)n3cc([C@@H](N)Cc4ccc(O)cc4)nn3)CC2)n1,-2,14,123,109,x
Cc1ccc(C)c(N2CCN(C(=O)Cc3ccc(NC4=NC5CS(=O)(=O)CC5S4)cc3)CC2)c1 (centres undefined),56*,-1,101,101,-2
N/C(Cc1cccc2ccccc12)=N\OC(=O)c1cccs1,-21,0,100,103,x
CN(C)CCOc1ccc(-c2c(-c3ccccc3)sc3ccccc23)cc1,70*,x,x,x,30
COc1cc2nc(Nc3ccc(F)cc3)nc(N)c2cc1OC,-3,22,133,105,x
Cc1ccc(NC(=O)c2cc(N3C(=O)C=CC3=O)ccc2N2CCOCC2)cc1Cl,83*,-1,96,96,52*
O=C(c1ccc(Cl)c(NC2=NC3CS(=O)(=O)CC3S2)c1)N1CCN(c2ccccc2)CC1 (centres undefined),-3,1,105,102,0
CC1CCCN(CCCNC(=O)c2cc3c(s2)-c2ccccc2OC3)C1 (centres undefined),29,9,132,103,x
SMILES,VLA-4 inh,MEKK2 mut-MEK5,MEKK2 WT-MEK5,MEKK3 PB1 HTS,VLA-4 mod pick
Nc1ncnc2c1ncn2[C@@H]1O[C@H](CO)[C@@H](O)[C@@H]1O,-23,5,113,111,2
COc1cccc(NC(=O)c2ccccc2Oc2ccccc2)c1,5,3,104,102,x
CCn1cc(C(=O)N[C@@H](CCSC)C(=O)NCCCO)c(=O)c2cc3c(cc21)OCO3,40,3,102,103,4
CCOc1ccccc1OCCCC(=O)N1CCN(S(=O)(=O)c2ccc(C)cc2C)CC1,14,x,x,x,x
Cc1cc(-c2nnc(SCC(=O)Nc3ccc(F)cc3F)n2N)n[nH]1,50*,0,101,101,8
O=[N+]([O-])c1ccccc1Oc1ncccc1[N+](=O)[O-],72*,-3,88,88,10
COc1cc(OC)cc(-c2sc3ccc(OC)cc3c2-c2ccc(OCCN3CCCCC3)cc2)c1,x,x,x,x,0

# Compound activity as filed in PubChem BioAssay.
